According to the supplement of paper PMC10849652:
About 7,900 targets were measured; listed, in parts, are those with a hit and a random draw of the rest. About 0.6% of all pairs of compound and target were hits.

Assays:
Test in all cases: log2 fold change, soluble protein after heating vs DMSO (PISA); higher = thermal stabilisation; K562 cells, 10 uM, 30 min; active = over 0.2 and 3.5 SD of the protein, either way, in both replicates (recomputed)
[1] = compound: Cc1ccc(NC(=O)c2ccc(CN3CC[C@H](N(C)C)C3)c(C(F)(F)F)c2)cc1Nc1nccc(-c2cncnc2)n1 [bafetinib]
In short: (§1)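 K562 cells at 2×10^6 cells/mL were treated for 30 min with 10 μM compound, and aliquots were heated for 3 min over 48°C-58°C before pooling. Extraction used PBS with 0.5% NP-40 at 4°C, and soluble protein was the supernatant after 21,000xg for 90 min, measured by TMTpro 16plex LC-MS/MS with channel sums equalised. Thermal stability values, relative to control samples and from duplicates, are log2 fold changes.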

[2] = compound: Cc1cccc(CC(=O)N2CCc3c2ccc(-c2cn(C)c4ncnc(N)c24)c3F)n1
In short: as §1

[3] = compound: Cc1cn(-c2cc(NC(=O)c3ccc(C)c(Nc4nccc(-c5cccnc5)n4)c3)cc(C(F)(F)F)c2)cn1 [nilotinib]
In short: as §1

[4] = compound: Cc1nc(Nc2n[nH]c3c2CN(C(=O)N[C@H](CN(C)C)c2ccccc2)C3(C)C)c2sccc2n1
In short: as §1

[5] = compound: Cc1nc(Nc2ncc(C(=O)Nc3c(C)cccc3Cl)s2)cc(N2CCN(CCO)CC2)n1 [dasatinib]
In short: as §1

[6] = compound: Cc1ncc(-c2ccnc(Nc3ccc(S(C)(=O)=O)cc3)n2)n1C(C)C
In short: as §1

[7] = compound: Cn1cc(-c2ccc3c(c2)CCN3C(=O)Cc2cccc(C(F)(F)F)c2)c2c(N)ncnc21
In short: as §1

[8] = compound: Cn1cc(-c2ccc3nnc(C(F)(F)c4ccc5ncccc5c4)n3n2)cn1
In short: as §1

[9] = compound: Cn1cncc1[C@@](N)(c1ccc(Cl)cc1)c1ccc2c(c1)c(-c1cccc(Cl)c1)cc(=O)n2C [tipifarnib]
In short: as §1

[10] = compound: FC(F)(F)c1ccc(/C=C/c2nc(COc3ccc(CCCCn4ccnn4)cc3)co2)cc1 [mubritinib]
In short: as §1

[11] = compound: NC(=O)Nc1cc(-c2cccc(F)c2)sc1C(=O)N[C@H]1CCCNC1
In short: as §1

[12] = compound: NC(=O)c1cnc(N[C@@H]2CCCC[C@@H]2N)nc1Nc1cccc(-n2nccn2)c1
In short: as §1

[13] = compound: NC1(c2ccc(-c3nc4ccn5c(=O)[nH]nc5c4cc3-c3ccccc3)cc2)CCC1
In short: as §1

[14] = compound: NCC(=O)Nc1ccc(-n2nc(C(F)(F)F)cc2-c2ccc3c(ccc4ccccc43)c2)cc1
In short: as §1

[15] = compound: Nc1ccccc1NC(=O)c1ccc(CNC(=O)OCc2cccnc2)cc1 [entinostat]
In short: as §1

[16] = compound: O=C(CCCCCCC(=O)Nc1ccccc1)NO [vorinostat]
In short: as §1

[17] = compound: O=C(CCCCCCNC(=O)c1cnc(N(c2ccccc2)c2ccccc2Cl)nc1)NO [citarinostat]
In short: as §1

[18] = compound: O=C(O)c1ccc2c(c1)nc(Nc1cccc(Cl)c1)c1ccncc12 [silmitasertib]
In short: as §1

[19] = compound: O=C1NC(=O)C(c2cnc3ccccn23)=C1c1cn2c3c(cc(F)cc13)CN(C(=O)N1CCCCC1)CC2
In short: as §1

[20] = compound: c1cc(OCCN2CCCCC2)cc(-c2n[nH]c3ccc(-c4nnc[nH]4)cc23)c1
In short: as §1

Measured: log2 fold change

VTI1A (UniProt Q96AJ9)
Sequence of UniProt Q96AJ9 (Q96AJ9 whole entry, looked up): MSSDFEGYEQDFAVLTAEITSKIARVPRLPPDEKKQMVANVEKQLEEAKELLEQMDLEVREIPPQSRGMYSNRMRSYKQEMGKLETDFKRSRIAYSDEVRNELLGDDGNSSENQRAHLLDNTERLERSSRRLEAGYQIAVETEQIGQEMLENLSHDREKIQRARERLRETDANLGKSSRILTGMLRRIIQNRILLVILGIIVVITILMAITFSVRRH
inactive: [1] -0.004 | [2] -0.061 | [3] -0.006 | [4] -0.001 | [5] 0.004 | [6] -0.005 | [7] -0.001 | [8] 0.01 | [9] 0.081 | [10] -0.007 | [11] -0.07 | [12] 0.014 | [13] -0.125 | [14] -0.014 | [15] -0.009 | [16] 0.028 | [17] -0.016 | [18] 0.051 | [19] -0.01 | [20] -0.039

TPR (UniProt P12270)
Sequence of UniProt P12270 (P12270 whole entry, looked up): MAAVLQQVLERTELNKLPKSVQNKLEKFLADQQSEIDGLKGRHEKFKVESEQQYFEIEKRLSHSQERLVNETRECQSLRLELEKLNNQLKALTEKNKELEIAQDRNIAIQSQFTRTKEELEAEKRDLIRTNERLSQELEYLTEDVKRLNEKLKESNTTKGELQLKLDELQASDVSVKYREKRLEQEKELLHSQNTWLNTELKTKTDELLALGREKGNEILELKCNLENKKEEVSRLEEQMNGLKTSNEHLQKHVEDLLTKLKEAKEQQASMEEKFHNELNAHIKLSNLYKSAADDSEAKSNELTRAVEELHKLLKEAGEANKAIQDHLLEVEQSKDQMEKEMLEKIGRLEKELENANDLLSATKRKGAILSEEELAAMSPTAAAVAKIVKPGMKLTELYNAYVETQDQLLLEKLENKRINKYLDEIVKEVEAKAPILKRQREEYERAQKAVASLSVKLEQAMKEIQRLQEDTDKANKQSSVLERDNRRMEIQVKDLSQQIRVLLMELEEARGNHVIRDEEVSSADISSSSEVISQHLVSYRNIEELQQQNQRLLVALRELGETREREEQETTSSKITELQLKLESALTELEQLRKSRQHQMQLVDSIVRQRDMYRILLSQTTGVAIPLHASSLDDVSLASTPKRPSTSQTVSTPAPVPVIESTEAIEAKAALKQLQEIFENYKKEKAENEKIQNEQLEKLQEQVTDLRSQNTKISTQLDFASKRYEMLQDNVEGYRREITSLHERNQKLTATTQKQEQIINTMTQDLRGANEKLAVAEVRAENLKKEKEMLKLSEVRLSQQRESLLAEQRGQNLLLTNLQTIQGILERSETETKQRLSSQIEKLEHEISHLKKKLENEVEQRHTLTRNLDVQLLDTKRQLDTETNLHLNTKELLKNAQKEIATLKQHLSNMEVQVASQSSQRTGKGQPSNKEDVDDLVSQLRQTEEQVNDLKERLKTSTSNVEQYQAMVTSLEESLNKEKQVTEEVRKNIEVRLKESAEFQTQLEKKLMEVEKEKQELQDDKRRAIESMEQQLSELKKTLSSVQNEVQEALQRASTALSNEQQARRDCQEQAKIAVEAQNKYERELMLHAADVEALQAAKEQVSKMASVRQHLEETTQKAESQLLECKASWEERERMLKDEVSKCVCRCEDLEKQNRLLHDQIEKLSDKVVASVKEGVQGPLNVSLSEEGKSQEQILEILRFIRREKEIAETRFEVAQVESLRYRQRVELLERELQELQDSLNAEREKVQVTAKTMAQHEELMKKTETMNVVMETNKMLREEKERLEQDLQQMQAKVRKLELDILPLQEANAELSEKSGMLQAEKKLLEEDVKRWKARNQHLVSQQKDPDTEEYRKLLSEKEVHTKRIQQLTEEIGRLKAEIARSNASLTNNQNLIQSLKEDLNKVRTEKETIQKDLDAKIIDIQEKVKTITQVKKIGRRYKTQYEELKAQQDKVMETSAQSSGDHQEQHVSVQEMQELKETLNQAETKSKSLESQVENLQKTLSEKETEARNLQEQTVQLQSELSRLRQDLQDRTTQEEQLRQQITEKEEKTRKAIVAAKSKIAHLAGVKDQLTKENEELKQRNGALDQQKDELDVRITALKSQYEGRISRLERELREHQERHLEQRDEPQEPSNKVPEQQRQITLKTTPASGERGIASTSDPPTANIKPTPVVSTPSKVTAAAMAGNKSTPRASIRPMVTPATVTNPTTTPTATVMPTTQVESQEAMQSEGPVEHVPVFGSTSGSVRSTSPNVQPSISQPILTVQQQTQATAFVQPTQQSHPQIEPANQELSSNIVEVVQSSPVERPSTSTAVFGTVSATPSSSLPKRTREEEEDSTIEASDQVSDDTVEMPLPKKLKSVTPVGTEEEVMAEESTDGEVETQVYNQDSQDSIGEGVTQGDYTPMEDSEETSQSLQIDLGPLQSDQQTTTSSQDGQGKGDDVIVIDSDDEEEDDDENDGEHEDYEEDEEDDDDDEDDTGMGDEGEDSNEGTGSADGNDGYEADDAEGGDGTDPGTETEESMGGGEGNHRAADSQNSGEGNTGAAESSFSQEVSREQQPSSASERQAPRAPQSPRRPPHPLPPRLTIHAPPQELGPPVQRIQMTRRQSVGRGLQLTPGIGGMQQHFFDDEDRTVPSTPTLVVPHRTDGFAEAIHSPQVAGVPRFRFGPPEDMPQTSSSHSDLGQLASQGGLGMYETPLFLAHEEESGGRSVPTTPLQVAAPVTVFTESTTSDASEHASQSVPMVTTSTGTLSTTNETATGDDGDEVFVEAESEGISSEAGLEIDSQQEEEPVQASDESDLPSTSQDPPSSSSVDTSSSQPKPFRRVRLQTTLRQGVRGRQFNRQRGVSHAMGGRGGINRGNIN
active: [18] 0.3
inactive: [1] -0.011 | [2] -0.004 | [3] 0.056 | [4] 0.04 | [5] 0.158 | [6] 0.047 | [7] -0.184 | [8] -0.017 | [9] 0.002 | [10] 0.089 | [11] 0.09 | [12] -0.039 | [13] 0.06 | [14] -0.032 | [15] -0.019 | [16] -0.084 | [17] 0.008 | [19] 0.085 | [20] 0.005

TSFM (UniProt P43897)
inactive: [1] 0.091 | [2] -0.087 | [3] 0.062 | [4] -0.217 | [5] -0.143 | [6] 0.039 | [7] 0.033 | [8] 0.033 | [9] 0.013 | [11] -0.068 | [12] 0.03 | [13] -0.05 | [14] -0.076 | [15] 0.162 | [16] 0.016 | [17] 0.181 | [18] 0.11 | [19] -0.043 | [20] 0
active: [10] -0.36

UBE4A isoform 2 (UniProt Q14139)
inactive: [1] 0.01 | [2] 0.065 | [3] -0.111 | [4] -0.162 | [5] -0.196 | [6] 0.015 | [7] -0.183 | [8] -0.023 | [9] -0.092 | [10] 0.021 | [11] -0.017 | [12] 0.01 | [13] -0.136 | [14] 0.001 | [15] 0.146 | [16] 0.133 | [17] 0.059 | [18] 0.117 | [19] 0.026 | [20] -0.014

WASHC2C, A0A096LPC5
inactive: [1] -0.144 | [2] -0.335 | [3] 0.093 | [4] -0.101 | [5] 0.13 | [6] -0.003 | [7] -0.016 | [8] -0.082 | [9] 0.283 | [10] 0.123 | [11] -0.084 | [12] -0.208 | [13] -0.06 | [14] -0.058 | [15] -0.015 | [16] -0.209 | [17] -0.113 | [18] 0.361 | [19] 0.001 | [20] -0.151

TMEM263 (UniProt Q8WUH6)
inactive: [1] -0.434 | [2] 0.037 | [3] -0.079 | [4] -0.027 | [5] -0.249 | [6] 0.124 | [7] -0.011 | [8] 0.02 | [9] -0.182 | [10] 0.054 | [11] -0.044 | [12] -0.335 | [13] -0.389 | [14] -0.299 | [15] 0.123 | [16] 0.058 | [17] 0.068 | [18] 0.057 | [19] -0.08 | [20] -0.037

WASHC3 (UniProt Q9Y3C0)
inactive: [1] -0.06 | [2] -0.032 | [3] -0.042 | [4] 0.001 | [5] 0.047 | [6] 0.028 | [7] 0.035 | [8] 0.048 | [9] 0.029 | [10] 0.003 | [11] -0.037 | [12] 0.1 | [14] -0.029 | [15] -0.011 | [16] -0.053 | [17] 0.016 | [18] 0.075 | [19] -0.054 | [20] -0.005
active: [13] -0.271

TRMT10C (UniProt Q7L0Y3)
inactive: [1] -0.044 | [2] 0.107 | [3] -0.043 | [4] -0.066 | [5] -0.181 | [6] 0.012 | [7] 0.046 | [8] 0.038 | [9] -0.037 | [10] 0.153 | [11] -0.055 | [12] -0.027 | [13] -0.137 | [14] -0.018 | [15] 0.022 | [16] 0 | [17] -0.018 | [18] -0.026 | [19] -0.075 | [20] 0.035

TMEM120A (UniProt Q9BXJ8)
Sequence of UniProt Q9BXJ8 (Q9BXJ8 whole entry, looked up): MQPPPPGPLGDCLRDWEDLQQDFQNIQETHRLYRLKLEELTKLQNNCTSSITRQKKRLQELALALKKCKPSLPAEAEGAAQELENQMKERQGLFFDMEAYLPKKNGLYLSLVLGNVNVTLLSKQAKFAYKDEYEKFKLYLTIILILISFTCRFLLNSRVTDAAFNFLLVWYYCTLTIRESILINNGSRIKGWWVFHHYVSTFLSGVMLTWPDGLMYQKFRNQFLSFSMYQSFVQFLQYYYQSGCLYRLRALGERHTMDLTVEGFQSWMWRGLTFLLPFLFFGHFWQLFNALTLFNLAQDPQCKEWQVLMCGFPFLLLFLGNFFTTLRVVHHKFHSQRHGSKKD
active: [1] 0.454
inactive: [2] -0.054 | [3] -0.009 | [4] -0.038 | [5] 0.046 | [6] -0.09 | [7] 0.053 | [8] 0.057 | [9] 0.011 | [10] 0.048 | [11] 0.229 | [12] 0.089 | [13] 0.058 | [14] 0.091 | [15] 0.002 | [16] 0.1 | [17] 0.252 | [18] -0.124 | [19] 0.185 | [20] 0.082

XRCC6 (UniProt P12956)
inactive: [1] -0.003 | [2] 0.032 | [3] -0.067 | [4] -0.248 | [5] -0.147 | [6] -0.07 | [7] -0.01 | [8] 0.018 | [9] -0.104 | [10] 0.043 | [11] -0.064 | [12] -0.143 | [13] -0.139 | [14] -0.08 | [15] 0.098 | [16] 0.134 | [17] 0.107 | [18] 0.026 | [19] -0.119 | [20] -0.049

XPOT (UniProt O43592)
inactive: [1] -0.014 | [2] 0.013 | [3] -0.083 | [4] -0.012 | [5] -0.13 | [6] 0.083 | [7] -0.075 | [8] 0.066 | [9] -0.173 | [10] 0.077 | [11] -0.04 | [12] -0.103 | [13] -0.241 | [14] -0.061 | [15] 0.063 | [16] 0.031 | [17] 0.069 | [18] 0.134 | [19] 0.057 | [20] -0.047

TRAM1 (UniProt Q15629)
inactive: [1] -0.152 | [2] 0.117 | [3] -0.075 | [4] 0.074 | [5] -0.138 | [6] 0.072 | [7] -0.07 | [8] 0.02 | [9] -0.152 | [10] -0.022 | [11] -0.104 | [12] -0.073 | [13] -0.162 | [14] -0.196 | [15] -0.075 | [16] 0.034 | [17] -0.083 | [18] 0.066 | [19] 0.025 | [20] -0.021

VPS33B (UniProt Q9H267)
Sequence of UniProt Q9H267 (Q9H267 whole entry, looked up): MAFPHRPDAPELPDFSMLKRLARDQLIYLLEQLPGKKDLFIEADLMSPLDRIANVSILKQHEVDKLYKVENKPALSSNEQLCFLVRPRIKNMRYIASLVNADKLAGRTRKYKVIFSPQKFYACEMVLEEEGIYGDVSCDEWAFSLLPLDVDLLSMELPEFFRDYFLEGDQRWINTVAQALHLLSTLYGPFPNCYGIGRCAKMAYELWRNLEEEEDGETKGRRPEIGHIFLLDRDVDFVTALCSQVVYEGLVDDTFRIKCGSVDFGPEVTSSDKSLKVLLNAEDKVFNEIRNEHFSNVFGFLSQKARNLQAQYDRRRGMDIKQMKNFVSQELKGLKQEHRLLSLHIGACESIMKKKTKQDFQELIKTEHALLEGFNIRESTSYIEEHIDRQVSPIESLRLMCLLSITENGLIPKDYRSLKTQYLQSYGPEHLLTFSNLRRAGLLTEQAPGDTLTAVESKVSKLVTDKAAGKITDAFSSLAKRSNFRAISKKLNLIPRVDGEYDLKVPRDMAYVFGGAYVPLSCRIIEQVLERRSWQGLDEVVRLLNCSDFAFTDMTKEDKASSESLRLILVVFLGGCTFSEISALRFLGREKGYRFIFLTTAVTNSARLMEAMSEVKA
inactive: [1] 0.01 | [2] 0.04 | [3] -0.056 | [4] -0.158 | [5] -0.209 | [6] 0.099 | [7] 0.017 | [8] -0.069 | [9] -0.107 | [10] 0.054 | [11] -0.013 | [12] -0.154 | [13] -0.118 | [14] -0.018 | [15] 0.094 | [16] 0.072 | [17] 0.076 | [18] -0.011 | [19] 0.017 | [20] -0.057

UBAP1 isoform 4 (UniProt Q9NZ09)
Sequence of UniProt Q9NZ09 (Q9NZ09 whole entry, looked up): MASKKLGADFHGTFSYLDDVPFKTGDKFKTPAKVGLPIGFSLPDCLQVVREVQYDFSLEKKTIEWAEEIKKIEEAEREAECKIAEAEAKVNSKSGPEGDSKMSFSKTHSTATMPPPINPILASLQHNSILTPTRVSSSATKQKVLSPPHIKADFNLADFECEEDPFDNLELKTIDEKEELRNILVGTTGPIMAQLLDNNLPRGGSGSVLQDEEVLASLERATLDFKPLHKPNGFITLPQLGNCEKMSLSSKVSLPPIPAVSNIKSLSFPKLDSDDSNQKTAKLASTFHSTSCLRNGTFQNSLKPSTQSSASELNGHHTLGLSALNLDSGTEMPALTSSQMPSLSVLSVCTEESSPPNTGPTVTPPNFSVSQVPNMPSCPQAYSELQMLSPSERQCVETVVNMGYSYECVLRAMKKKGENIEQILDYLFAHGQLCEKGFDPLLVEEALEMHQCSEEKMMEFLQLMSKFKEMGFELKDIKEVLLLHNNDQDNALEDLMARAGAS
inactive: [1] -0.026 | [2] -0.022 | [3] -0.082 | [4] -0.15 | [5] -0.086 | [6] 0.009 | [7] 0.015 | [8] -0.015 | [9] -0.131 | [10] 0.084 | [11] -0.035 | [12] -0.005 | [13] -0.052 | [14] 0.002 | [15] -0.027 | [16] -0.019 | [17] 0.193 | [18] 0.064 | [19] -0.032 | [20] -0.049

VPS11 (UniProt Q9H270)
Sequence of UniProt Q9H270 (Q9H270 whole entry, looked up): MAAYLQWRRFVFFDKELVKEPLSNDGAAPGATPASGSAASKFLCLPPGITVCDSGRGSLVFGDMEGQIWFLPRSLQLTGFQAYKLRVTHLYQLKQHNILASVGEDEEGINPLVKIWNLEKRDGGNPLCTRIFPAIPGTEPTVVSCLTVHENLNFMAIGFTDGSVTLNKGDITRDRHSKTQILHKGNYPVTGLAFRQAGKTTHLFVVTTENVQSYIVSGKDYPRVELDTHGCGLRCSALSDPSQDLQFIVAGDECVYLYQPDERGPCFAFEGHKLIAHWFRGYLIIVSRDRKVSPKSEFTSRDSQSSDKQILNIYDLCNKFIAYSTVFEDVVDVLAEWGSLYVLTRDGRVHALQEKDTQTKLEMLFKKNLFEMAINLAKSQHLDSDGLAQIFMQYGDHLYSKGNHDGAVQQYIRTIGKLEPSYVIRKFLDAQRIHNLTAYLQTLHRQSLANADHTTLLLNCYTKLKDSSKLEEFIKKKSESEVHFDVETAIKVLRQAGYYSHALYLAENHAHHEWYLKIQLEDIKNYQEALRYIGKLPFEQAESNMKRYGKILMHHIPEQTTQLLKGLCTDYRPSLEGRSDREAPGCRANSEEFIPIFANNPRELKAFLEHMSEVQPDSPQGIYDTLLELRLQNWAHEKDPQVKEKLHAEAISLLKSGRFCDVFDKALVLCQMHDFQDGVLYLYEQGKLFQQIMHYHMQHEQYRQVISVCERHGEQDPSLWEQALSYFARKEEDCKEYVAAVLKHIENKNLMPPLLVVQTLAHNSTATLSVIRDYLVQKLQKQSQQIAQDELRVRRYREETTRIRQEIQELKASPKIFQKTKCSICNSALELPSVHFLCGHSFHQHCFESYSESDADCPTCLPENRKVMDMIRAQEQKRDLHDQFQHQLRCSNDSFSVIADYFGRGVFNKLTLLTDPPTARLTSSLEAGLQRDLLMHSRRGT
inactive: [1] -0.033 | [2] 0.006 | [3] -0.048 | [4] -0.006 | [5] -0.154 | [6] 0.005 | [7] -0.016 | [8] -0.004 | [9] -0.093 | [10] 0.027 | [11] -0.012 | [12] -0.053 | [13] -0.159 | [14] -0.028 | [15] 0.015 | [16] 0.145 | [17] 0.065 | [18] 0.025 | [19] 0.024 | [20] 0.084

WAPL isoform 3 (UniProt Q7Z5K2)
active: [13] -0.423
inactive: [1] 0 | [2] -0.044 | [3] -0.011 | [4] 0.01 | [5] -0.081 | [6] -0.03 | [7] 0.04 | [8] 0.096 | [9] -0.218 | [10] 0.156 | [11] -0.009 | [12] -0.033 | [14] -0.066 | [15] 0.01 | [16] 0.082 | [17] 0.198 | [18] 0.067 | [19] -0.148 | [20] 0.078
